A selection: hits, their analogues and other compounds. The true share with any hit is near 21%.
Pf growth 48h – P. falciparum growth inhibition at 48 hours (one generation) | P. falciparum luciferase growth in erythrocytes, 48 h | Potency, µM (series often up to 28.7 µM), for the others: top-dose activity change, negative = inhibition, hits mostly inhibitors | 310,000 compounds, 5.9% hits | AID 504832; further: potency means the concentration at half of the fitted maximal effect; on the % scale 0 is the no-effect control and ±100 the full control effect
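Erythrocytes infected with P. falciparum carrying an integrated firefly luciferase reporter (2% hematocrit, 0.1% parasitemia final) were exposed to compounds in RPMI 1640 with 0.5% Albumax at 37 C, 5% CO2. Growth inhibition was scored as reduced luminescence.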
NS1 function inh – inhibitors of influenza NS1 protein function; Potency, µM (doses to about 46.1 µM), for the others: at the top dose activity, positive = more growth; AID 2326; 270,000 compounds, 0.4% hits; calls by dose curve; further: potency means the concentration at half of the fitted maximal effect; actives are rising curves; nearly all actives have a fitted effect of over 50% in size
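Recovery from NS1-induced slow growth read by OD600 in budding yeast switched to galactose assay medium (pH 6.0, -URA) at 1:100 dilution. Compound 23 nl per well; the matching strain lacking NS1 serves as control.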
SARS PLpro yeast – inhibitors of SARS-CoV papain-like protease in yeast; S. cerevisiae expressing SARS-CoV PLpro, growth rescue; Potency, µM (highest dose often 32.9 µM), for inactives: at the highest dose activity, positive = growth rescue, actives largely listed as activators; 330,000 compounds, 0.19% hits; calls by dose curve; further: potency means the concentration at half of the fitted maximal effect; 0% is about no effect; nearly all actives have a fitted effect of over 55% in size
Cycloheximide cs – counter-screen hit for Shiga toxin inhibitors, cycloheximide | 300,000 compounds, 12% hits | cell reporter, cycloheximide protein synthesis inhibition counterscreen | max response, %; in the data active means max response mostly above about 13%, no sharp cut-off; inactive means mostly below about 14%; further: read at 38.3 µM for the half of the compounds with a filed dose; 0% is about no effect
Shiga inhibitor – blocks Shiga toxin action in Vero cells; Vero cells, Shiga toxin protein synthesis inhibition reporter; inhibition, % at 38.7 µM; 290,000 compounds, 9.2% hits; AID 2315; in the data active means inhibition mostly above about 28%, no sharp cut-off; inactive means mostly below about 43%; further: 0% is about no effect
Pf growth 96h – P. falciparum growth inhibition at 96 hour, primary screen for plastid delayed-death inhibitors | P. falciparum luciferase reporter growth, 96 h | Potency, µM (titrated, usually from 28.7 µM), without a hit: top-dose activity change, negative = inhibition, actives largely listed as inhibitors | 320,000 compounds, 6.9% hits; further: potency means the concentration at half of the fitted maximal effect; on the % scale 0 is the no-effect control and ±100 the full control effect
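Infected RBCs, 2% Hct / 0.05% parasitemia final; luciferase-reporter P. falciparum; cpd 96 h, 37 C, 5% CO2; luciferase detection reagent; luminescence.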
Active calls of the source: *; i = inactive; u = inconclusive; x = no result shown; + = active, no number; [ ] = remark or other dose. Unless noted, the call rests on the fitted dose curve; in most records, active means well fitted inhibition curve with a large enough effect; inconclusive means small, poorly fitted or top-dose-only effect, or another doubt; inactive means no such curve, though single readings can be large or run the other way.

SMILES	Pf growth 48h	NS1 function inh	SARS PLpro yeast	Cycloheximide cs	Shiga inhibitor	Pf growth 96h
Cc1cc(C)c(NC(=O)Cn2nnc(C(=O)NCc3ccc4c(c3)OCO4)c2N)c(C)c1	19.9%	-8.0%	1.3%	17.5	-9.0	14.7µM*
O=C(C1=C[C@H](C2CCCCC2)C[C@H](OCc2ccc(CO)cc2)O1)N1CCN(Cc2ccc3c(c2)OCO3)CC1	u	-32.4%	-0.6%	-1.4	-15.3	10.4µM*
Cc1ccc(-c2nsc(SCC(=O)Nc3ccc4c(c3)OCO4)n2)cc1	90.9%	-0.6%	-10.2%	18.2*	23.8*	139.0%
CC(=O)Nc1ccc(S(C)(=O)=O)c(C)c1	21.1%	24.9%	-11.8%	-0.8	8.5	-16.2%
Cc1ccc(-n2nnc3ccccc3c2=O)cc1C	219.5%	-14.7%	-10.3%	49.7*	99.6*	23.9%
CC1(NC(=O)CCNC(=O)c2ccc(C(C)(C)C)cc2)CCS(=O)(=O)C1 (stereo not given)	2.7%	x	-4.9%	x	x	4.3%
COc1ccc(NC(=O)c2cccc(S(=O)(=O)N3CCc4ccccc43)c2)cn1	u	-7.7%	2.6%	1.3	22.1	11.7µM*
Cc1c(Br)c([N+](=O)[O-])nn1C(C)C(=O)Nc1ccc2c(c1)OCO2 (stereo not given)	u	1.3%	0.8%	13.3	34.4	u
O=c1[nH]c(-c2ccccc2)nnc1-c1ccccc1	80.1%	-2.5%	0.2%	18.1*	25.0	87.3%
COc1ccc(OC)c(S(=O)(=O)n2ccnc2C(C)C)c1	5.8%	-2.8%	-7.2%	-2.9	x	-0.2%
Cc1cc(NC(=O)CN2C(=O)[C@@H]3[C@H](C2=O)[C@@H]2C[C@H]3C(Br)C2Br)no1 (stereo not given in full)	0.6%	1.3%	1.4%	-0.9	3.2	-7.6%
COc1cc2[nH]c(=O)n(CCC(=O)N3CCc4ccccc4C3)c(=O)c2cc1OC	x	-0.9%	-9.9%[6.58 µM]	6.7	-15.7	15.7%
Cc1ccc(-c2noc(CSc3nnnn3C3CCCCC3)n2)cc1	x	-79.8%	-15.1%	-2.6	-3.6	-20.0%
COc1ccc2occ(C(C)=O)c2c1	x	-10.3%	13.8%	-0.6	-1.1	u
Cc1cc(C(=O)c2cnc(/N=C/N(C)C)s2)cc(C)c1O	13.8%	21.2%	0.4%	1.8	-4.6	18.5%
COc1ccc(CCn2ccc(O)c(Cc3c(F)cccc3Cl)c2=O)cc1OC	u	4.8%	3.0%	-1.4	10.9	u
O=C(CCn1cccn1)Nc1ccc(-c2ccno2)cc1	45.7%	-5.8%	1.1%	33.1*	34.1*	6.1%
Cc1ccc(/C(C#N)=C\c2ccc(N3CCOCC3)o2)cc1	u	4.2%	-34.8%	88.4*	132.7*	-24.5%
CC(C)(C)c1csc(NC(=O)c2ccccc2O)n1	-2.6%	-136.4%	-22.9%	32.1*	39.3*	16.8%
COc1ccc(-c2noc(-c3ccc(Cl)cc3[N+](=O)[O-])n2)cc1OC	57.5%	13.9%	-3.6%	16.3*	15.6	-21.1%
COc1ccc(NC2CCCN(C(=O)c3cccc(N4CCNC4=O)c3)C2)cc1 (stereo not given)	u	13.1%	-0.4%	-11.1	-12.3	1.5%
O=C(Nc1ccccn1)c1csc2c1CCCC2	58.1%	-56.5%	-5.1%	49.3*	83.9*	u
CCC1CCCCN1C(=O)CCc1nnc(Cc2cc(OC)ccc2OC)o1 (stereo not given)	-21.9%	-0.9%	-0.1%	54.1*	92.8*	-7.4%
Cc1ccc(N(CN2CCCC2=O)C(=O)c2ccc(C)c(C)c2)cc1	3.2%	-2.3%	-0.3%	16.5*	23.1	u
Cc1ccc2nc(Nc3nc(C)cc(C(F)(F)F)n3)nc(C)c2c1	u	3.8%	3.6%	-7.7	-5.5	5.22µM*
SMILES	Pf growth 48h	NS1 function inh	SARS PLpro yeast	Cycloheximide cs	Shiga inhibitor	Pf growth 96h
C=CCc1c(C)nc2c(OC)cccc2c1Cl	8.7%	-7.7%	-0.7%	13.6*	34.1	u
CCOc1ccc2nc(NC(=O)CCC(=O)c3cccs3)sc2c1	124.8%	0.7%	-6.6%	30.3*	86.9*	x
COc1nc(-c2ccc(C)cc2)ccc1-c1noc(-c2cccnc2)n1	22.7%	-3.9%	8.0%	-1.7	7.6	11.7µM*
CCN1CCN(C(=O)N2CCOCC2)CC1	-2.7%	0.3%	0.5%	-2.6	-8.3	27.7%
CCOC(=O)c1[nH]ncc1CN1CCC(Cc2cccc(OC)c2)(C(=O)OCC)CC1	5.3%	1.7%	0.8%	-2.3	-4.3	14.3%
O=C(Cc1ccc(NC2=NC3CS(=O)(=O)CC3S2)cc1)NCc1ccccc1Cl (stereo not given)	4.3%	1.9%	2.6%	0.6	5.7	87.0%
CN(C)/C=N/c1c(C#N)cnn1-c1ccccc1	x	-15.8%	-0.7%	-1.4	-7.7	x
CCC(=O)NC(c1ccc([N+](=O)[O-])cc1)c1c(O)ccc2ccccc12 (stereo not given)	4.15µM*	12.3%	-3.2%	-1.8	-10.3	u
CCC1CCCCN1CCCNC(=O)C1CCN(c2nnc(-n3cccc3)s2)CC1 (stereo not given)	u	-5.2%	-4.5%	0.8	36.5	u
COc1ccc(S(=O)(=O)NC2CCCCC2)cc1-n1cnnn1	-0.1%	0.5%	-0.6%	5.2	-3.6	2.62µM*
Cn1c(-c2ccc(F)cc2)cnc1SCC(=O)N1CCCc2ccccc21	-11.9%	-9.0%	15.0%	-1.9	-3.1	u
O=C(O)c1ccc2c(c1)ncn2C1CCCC1	100.7%	x	4.8%	47.8*	113.6*	-21.6%
COc1cc(-n2c(=O)c3ccccc3n(Cc3cc(=O)n4ccccc4n3)c2=O)cc(OC)c1OC	7.4%	-6.6%	0.6%	-2.5	-8.2	u
CCOC(=O)c1cc(-c2ccc(OC)cc2F)nc2c1c(C)nn2CCC#N	u	-11.8%	-6.6%	-3.0	-15.4	u
Cc1cc(C(=O)N/N=C2\CCCC(=O)C2)c(C)n1-c1ccccc1	24.8%	5.2%	12.2%	16.7*	30.3*	45.5%
O=C(CNC(=O)c1cncc(Br)c1)Nc1ccc(F)c(F)c1F	27.5%	-0.1%	-0.9%	-8.7	-4.6	31.2%
Clc1ccc(-c2nnc(C3CCCCC3)o2)cc1	59.8%	-41.6%	1.3%	14.9	96.6	x
COc1ccccc1N=NC1C(=O)N(C(N)=S)N=C1C (stereo not given)	11.3%	-35.5%	8.9%	1.5	x	-24.8%
N#C/C(=C\c1ccccc1OCC(=O)O)c1nc2ccccc2[nH]1	x	-0.4%	-4.0%	8.3*	13.8	-2.4%
